Results from PubChem BioAssay (EPA / NIEHS).
Records with an inconclusive call do not appear. Active and inactive are the calls of the source. Rule for the calls, unless noted: active = hit-call score of the fitted dose curve at least 0.9, where 1 is the maximum; inactive = score below 0.9.

Tests used:
[1] = CCTE_Shafer_MEA_acute_spike_number: CCTE's Neural Acute Assay for Total Number of Spikes, Shafer Lab (AID 2284008);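 for AC50: curve fitted for decrease in spike count so AC50 reflects inhibitors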
Outline: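 Rat primary cortical neurons on 48-well MEA plates, DIV 13 or 15, at 37 C. 40 min baseline then 40 min with compound (0.03-40 uM); spikes detected at 8x rms noise, expressed as percent change from baseline.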

[2] = CCTE_Shafer_MEA_acute_firing_rate_mean: CCTE's Neural Acute Assay for Mean Firing Rate, Shafer Lab (AID 2284009);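 note: analyzed for loss of signal so actives lower firing rate relative to DMSO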
Outline: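 Spontaneous spiking of primary rat cortical networks, DIV 13/15, 37 C. Compound 0.03-40 uM, n ≥3 wells; 40 min baseline vs 40 min treated. Endpoint fitted in loss-of-signal direction against DMSO.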

[3] = CCTE_Harrill_HTTr_Viability_MCF7: CCTE's 6-hour Cell Viability Assessment for the High-Throughput Transcriptomics (HTTr) Platform, in MCF-7 cells cultured in DMEM + 10% fetal bovine serum, Harrill Lab (AID 2284010)
Outline: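 Propidium iodide exclusion, imaged by high-content analysis, gauged viability after a six-hour exposure across eight concentrations. Cells were MCF-7 grown in DMEM with 10% fetal bovine serum; fits run in both directions against DMSO.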

[4] = CCTE_Harrill_HTTr_Apoptosis_MCF7: CCTE's 6-hour Apoptosis Assessment for the High-Throughput Transcriptomics (HTTr) Platform, in MCF-7 cells cultured in DMEM + 10% fetal bovine serum, Harrill Lab (AID 2284011)
Outline: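 MCF-7 cells in DMEM + 10% FBS exposed 6 h to chemicals over an eight-point dilution series. Caspase-3/7 activation imaged by high-content CellEvent Green staining; fitted bidirectionally versus DMSO.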

[5] = CCTE_Shafer_MEA_acute_burst_duration_mean: CCTE's Neural Acute Assay for Mean Burst Duration, Shafer Lab (AID 2284014);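 note: hits are decreases in mean burst duration relative to DMSO controls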
Outline: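 Acute exposure of mature rat cortical networks (DIV 13 or 15) grown on microelectrode arrays to 0.03-40 uM compound. Mean burst duration compared with the 40-min pre-dose baseline over a 40-min post-dose recording at 37 C.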

[6] = CCTE_Shafer_MEA_acute_per_burst_spike_number_mean: CCTE's Neural Acute Assay for Average Number of Spikes Per Burst, Shafer Lab (AID 2284015);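 note: hits are decreases in mean spikes per burst versus baseline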
Outline: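 Percent change in mean spikes per single-electrode burst is compared between a 40 min baseline and a 40 min recording with compound (0.03-40 uM). Cultures were rat cortical neurons on MEA plates at DIV 13 or 15, recorded at 37 C, with DMSO as the negative control.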

[7] = CCTE_Shafer_MEA_acute_interburst_interval_mean: CCTE's Neural Acute Assay for Mean Interburst Interval, Shafer Lab (AID 2284016);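 note: percent change of mean interburst interval versus each well's own pre-dose baseline; curves fitted for decrease in interburst interval relative to DMSO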
Outline: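 Percent change in mean single-electrode interburst interval was calculated per well from 40 min recordings before and after compound (0.03-40 uM). Recordings were made at 37 C on rat cortical cultures at DIV 13 or 15, with spikes detected at 8x rms threshold.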

[8] = CCTE_Shafer_MEA_acute_burst_percentage_mean: CCTE's Neural Acute Assay for Percentage of Spikes in a Burst, Shafer Lab (AID 2284017);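 for AC50: curve fitted for loss of signal so potency reflects decreased burst percentage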
Outline: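 Well-level mean burst percentage from a 40-min recording after compound (0.03-40 uM) expressed as percent change from a 40-min baseline at 37C. Cultures: primary rat cortical neurons on MEA, dosed on DIV 13 or 15; fitted downward relative to DMSO.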

[9] = CCTE_Shafer_MEA_acute_burst_percentage_std: CCTE's Neural Acute Assay for Standard Deviation of Burst Percentage, Shafer Lab (AID 2284018);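 note: fitted in the negative direction so actives lower burst percentage SD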
Outline: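 Primary rat cortical neurons on 16-electrode MEA wells were recorded 40 min at baseline (DIV 13 or 15), then 40 min after compound (0.03-40 uM), at 37 C. Well value is SD across electrodes of spikes-in-bursts/total spikes; endpoint is percent change, DMSO-referenced.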

[10] = CCTE_Shafer_MEA_acute_per_network_burst_spike_number_std: CCTE's Neural Acute Assay for Standard Deviation of Number of Spikes in a Network Burst, Shafer Lab (AID 2284020);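 note: fitted for decrease in spike-number SD versus DMSO so actives lower it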
Outline: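 Acute MEA exposure, rat cortical neurons, 0.03-40 uM. Per-well % change versus own baseline; DMSO as negative control.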

[11] = CCTE_Shafer_MEA_acute_per_network_burst_electrodes_number_mean: CCTE's Neural Acute Assay for Mean Number of Electrodes in a Network Burst, Shafer Lab (AID 2284021);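 note: curves fitted for decreases only so hits reduce electrodes per burst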
Outline: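 Rat primary cortical neurons on 48-well MEAs, DIV 13 or 15, were treated at 0.03-40 uM. Spikes were detected at 8x rms noise and recorded at 37 C. The mean electrodes per network burst in a 40 min exposure recording was expressed as percent change from a 40 min baseline.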

[12] = target: Ratio of Nucleoli Translocation and Cytoplasm, AR (gene 367) (UniProt P10275); assay: UPITT_HCI_U2OS_AR_TIF2_Nucleoli_Cytoplasm_Ratio_Agonist: University of Pittsburgh U2OS Androgen Receptor-Transcriptional Intermediary Factor 2 (AR-TIF2) Agonism High Content Imaging Assay for Ratio of Nucleoli Translocation and Cytoplasm (AID 2284000; active = hit-call score of the fitted dose curve at least 0.9, where 1 is the maximum;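 note: hits raise the red nucleolar to cytoplasm ratio above vehicle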)
Outline: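 Primary screen at 20 uM final (0.2% DMSO), then triplicate confirmation and dose-response from 0.195 to 50 uM final (0.5% DMSO). Cells: U2OS with AR-RFP and TIF2-GFP. Endpoint is the nucleoli/cytoplasm red-fluorescence ratio, gain-of-signal vs DMSO.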

[13] = CCTE_Simmons_MITO_basal_resp_rate: CCTE's HepG2 Seahorse XF Respirometric Screening Assay at Basal Respiratory State, Simmons Lab (AID 2284001); conditions: actives raise or lower the signal
Outline: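 Readout is oxygen consumption rate after test compound injection, measured by Seahorse XF in HepG2 cells. Seven concentrations from 125 nM up to 100 uM final are tested, and activity in either direction is fitted against DMSO.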

[14] = CCTE_Simmons_MITO_inhib_resp_rate: CCTE's HepG2 Seahorse XF Respirometric Screening Assay at Inhibited Respiratory State [full ETC block], Simmons Lab (AID 2284006); conditions: actives raise or lower the signal
Outline: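 This endpoint is the respiration rate remaining after rotenone/antimycin A block, in HepG2 cells on a Seahorse XF96. Chemicals spanned 125 nM–100 uM final, in three biological replicates. OCR was read every 6 minutes for 72 minutes and compared with DMSO vehicle.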

[15] = CCTE_Simmons_MITO_viability: CellTiter-Glo Viability Assessment for CCTE's HepG2 Seahorse XF Respirometric Screening Assay [post-hoc], Simmons Lab (AID 2284007; active = hit-call score of the fitted dose curve at least 0.9, where 1 is the maximum;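 for AC50: cells exposed to chemical for 90 min before the ATP read; actives lower ATP signal relative to DMSO baseline meaning reduced viability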)
Outline: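 Luciferase-coupled ATP read-out after the Seahorse run: HepG2 cells treated 90 minutes with test chemical, 7-point series of 125 nM–100 uM final, in triplicate biological runs. Vehicle DMSO; dichlone as positive control over 8 concentrations.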

[16] = CCTE_Harrill_HTTr_CellCount_MCF7: CCTE's Cell Proliferation Assessment for the High-Throughput Transcriptomics (HTTr) Platform, Harrill Lab (AID 2284012; active = hit-call score of the fitted dose curve at least 0.9, where 1 is the maximum;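 note: cells exposed to compound for six hours; intended direction is loss of nuclei count meaning fewer cells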)
Outline: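 Cell count from high-content imaging of Hoechst-labeled nuclei serves as viability/growth readout. Chemicals were applied to MCF-7 cells in eight concentrations for six hours, with fitting in both directions relative to DMSO.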

[17] = target: Nucleoli Translocation, AR (gene 367) (UniProt P10275); assay: UPITT_HCI_U2OS_AR_TIF2_Nucleoli_Agonist: University of Pittsburgh U2OS Androgen Receptor-Transcriptional Intermediary Factor 2 (AR-TIF2) Agonism High Content Imaging Assay for Nucleoli Translocation (AID 2283998; active = hit-call score of the fitted dose curve at least 0.9, where 1 is the maximum)
Outline: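 U2OS cells expressing RFP-tagged human AR and GFP-tagged TIF2; red fluorescence in nucleoli quantified by high-content imaging. Primary screen at 20 uM final (0.2% DMSO); concentration-response 0.195–50 uM (0.5% DMSO), fitted upward versus DMSO.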

[18] = target: Ratio of Nucleoli Translocation and Cytoplasm, AR (gene 367) (UniProt P10275); assay: UPITT_HCI_U2OS_AR_TIF2_Nucleoli_Cytoplasm_Ratio_Antagonist: University of Pittsburgh U2OS Androgen Receptor-Transcriptional Intermediary Factor 2 (AR-TIF2) Antagonism High Content Imaging Assay for Ratio of Nucleoli Translocation and Cytoplasm (AID 2283999; active = hit-call score of the fitted dose curve at least 0.9, where 1 is the maximum;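 note: antagonists lower the DHT-driven ratio of nucleolar to cytoplasmic red signal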)
Outline: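 High-content imaging of red fluorescence ratio, nucleoli versus cytoplasm, in U2OS expressing AR-RFP and TIF2-GFP, fitted relative to DHT. Compounds tested once at 20 uM final, then 0.195 to 50 uM final in serial dilution.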

Measured: AC50

Ratio of Nucleoli Translocation and Cytoplasm, AR (gene 367), sequence (P10275 whole entry, looked up): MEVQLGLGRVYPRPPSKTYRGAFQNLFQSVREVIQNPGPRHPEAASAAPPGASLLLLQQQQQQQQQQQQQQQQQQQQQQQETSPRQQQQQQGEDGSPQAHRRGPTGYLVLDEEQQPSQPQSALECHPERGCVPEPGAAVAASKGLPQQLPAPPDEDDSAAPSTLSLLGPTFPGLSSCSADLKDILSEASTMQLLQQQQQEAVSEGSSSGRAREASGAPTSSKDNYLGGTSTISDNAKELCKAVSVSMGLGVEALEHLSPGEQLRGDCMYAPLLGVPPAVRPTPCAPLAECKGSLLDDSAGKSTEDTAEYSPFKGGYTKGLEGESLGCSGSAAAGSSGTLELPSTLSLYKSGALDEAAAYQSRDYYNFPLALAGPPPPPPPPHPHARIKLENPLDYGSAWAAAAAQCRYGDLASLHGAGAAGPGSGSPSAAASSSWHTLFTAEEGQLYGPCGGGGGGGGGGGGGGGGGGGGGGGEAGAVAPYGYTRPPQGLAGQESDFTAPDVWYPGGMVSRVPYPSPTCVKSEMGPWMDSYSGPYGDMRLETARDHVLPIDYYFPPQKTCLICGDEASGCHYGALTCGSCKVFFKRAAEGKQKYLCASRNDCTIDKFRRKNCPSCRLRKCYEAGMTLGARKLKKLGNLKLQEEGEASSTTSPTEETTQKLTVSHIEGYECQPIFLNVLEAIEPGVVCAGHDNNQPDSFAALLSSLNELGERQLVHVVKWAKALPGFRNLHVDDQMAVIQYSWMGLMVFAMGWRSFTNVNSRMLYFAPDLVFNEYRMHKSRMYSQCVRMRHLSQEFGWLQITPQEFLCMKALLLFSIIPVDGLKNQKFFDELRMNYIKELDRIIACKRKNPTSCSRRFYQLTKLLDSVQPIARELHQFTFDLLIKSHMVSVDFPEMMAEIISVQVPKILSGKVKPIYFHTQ
Nucleoli Translocation, AR (gene 367), sequence (P10275 whole entry, looked up): as above

CC[C@H](C)C(=O)O[C@H]1C[C@H](O)C=C2C=C[C@H](C)[C@H](CC[C@@H](O)C[C@@H](O)CC(=O)O)[C@H]21
not listed: [12] | [13] | [14] | [15] | [16] | [17] | [18]
inactive: all other assays above

COCc1nnc(-c2ccc[n+]([O-])c2)n1-c1c(Cl)c(Cl)cc2[nH]c(=O)c(=O)[nH]c12
inactive: [12] | [1] | [2] | [3] | [4] | [5] | [9] | [11]
active: [6] 8.06 µM | [7] 30 µM | [8] 17.2 µM | [10] 10.9 µM

CCc1ccc(O)c(C(C)(C)C)c1
active: [1] 0.679 µM | [2] 0.672 µM | [5] 30 µM | [6] 30.3 µM | [8] 2.12 µM | [9] 20 µM | [11] 35 µM
not listed: [12] | [17] | [18]
inactive: all other assays above

OC(CCl)CCl
not listed: [12] | [13] | [14] | [15] | [17] | [18]
inactive: all other assays above

CC(C)c1nnc2ccc(-c3ocnc3-c3cc(F)ccc3F)cn12
inactive: [14] | [3] | [4]
active: [13] 25.6 µM | [15] 50 µM

OCCOCCOCCO
inactive: [17] | [12] | [3] | [4]

c1ccc2cc3ccccc3cc2c1
active: [1] 0.003 µM | [2] 0.003 µM
inactive: [3] | [4] | [5] | [6] | [7] | [8] | [9] | [10] | [11]

CCCc1ccccc1
inactive: [1] | [2] | [5] | [6] | [7] | [8] | [9] | [10] | [11]

COc1cc2c(c(OC)c1OC)-c1ccc(OC)c(=O)cc1[C@@H](NC(C)=O)CC2
active: [11] 31.6 µM
not listed: [13] | [14] | [15]
inactive: all other assays above
